Some test systems named below: SK-MEL-2 melanoma; EKVX NSCLC; SN12C renal; UO-31 renal; TK-10 renal; ACHN renal; A498 renal; CCRF-CEM leukemia; MOLT-4 leukemia; SR leukemia; RPMI-8226 leukemia; OVCAR-8 ovarian; OVCAR-5 ovarian; OVCAR-4 ovarian; SK-OV-3 ovarian; IGROV1 ovarian; OVCAR-3 ovarian; HS 578T breast; NCI/ADR-RES ovarian; CAKI-1 renal.
Assay in all cases: NCI-60 one-dose screen, 48 h (100 = growth as untreated, 0 = no growth, -100 = all killed)
Settings in all cases: 10 µM unless noted

Among the data in PubChem BioAssay (NCI) are growth values, retold here.

This is part of a sample that, as a whole, favours compounds with a hit. Of some 83,000 tested, about 20% had one in any assay.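 How to read the values: 0–100, growth inhibition (40 = 60% inhibited); 0, no net growth; -100 to 0, cell death (-40 = 40% of starting cells died; -100 = all dead).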 A number with no mark means an inactive call. Calls of active or inactive are those of the source. How the source made its calls: active means growth percent below 10; inactive means the rest.

With `O=C(NNC(=O)c1nc2cc(F)ccc2n2cccc12)c1cnccn1`, the growth in the experiment with SK-MEL-2 melanoma is 67.1%; in the experiment on EKVX NSCLC it was 29.2%; with SN12C renal, 40.2%; with UO-31 renal it was 33.3%; in the experiment on TK-10 renal, 62.7%; in the experiment with ACHN renal, 26%. The growth is 19.9% in the experiment with A498 renal; 17.1% with CCRF-CEM leukemia; 15% in the experiment with MOLT-4 leukemia; 21.4% in the experiment on SR leukemia; 41.3% with RPMI-8226 leukemia; 24.2% in the experiment on OVCAR-8 ovarian. Moreover, the growth with OVCAR-5 ovarian is 68.3%; in the experiment with OVCAR-4 ovarian, 28.4%; in the experiment with SK-OV-3 ovarian, 42.1%; with IGROV1 ovarian, 35.6%; in the experiment on OVCAR-3 ovarian, 30%; in the experiment with HS 578T breast it was 67.8%. Besides, the growth with NCI/ADR-RES ovarian is 20.8%.

Turning to `C[C@H](CCCC(=O)NCC#CCN1CCN(C)CC1)[C@H]1CC[C@H]2[C@@H]3CC[C@@H]4CC(=O)CC[C@]4(C)[C@H]3CC[C@]12C`, the growth with SK-MEL-2 melanoma is 103%; in the experiment with EKVX NSCLC it was 93.5%; in the experiment with SN12C renal it was 86%; in the experiment on UO-31 renal, 64.5%; in the experiment on TK-10 renal, 99%; in the experiment on ACHN renal it was 105%. For the same compound, the growth was 75.4% in the experiment with A498 renal; 81.2% with CCRF-CEM leukemia; 84.3% with MOLT-4 leukemia; 48.3% in the experiment with SR leukemia; 86.7% with RPMI-8226 leukemia; 94.6% in the experiment on OVCAR-8 ovarian. The growth in the experiment with OVCAR-5 ovarian is 93.3%; with OVCAR-4 ovarian, 98.4%; with SK-OV-3 ovarian, 81.6%; in the experiment on IGROV1 ovarian, 92.2%; in the experiment on OVCAR-3 ovarian, 91.5%; in the experiment on HS 578T breast it was 81.8%. The growth in the experiment on NCI/ADR-RES ovarian was 93.5%.

For `Oc1c(CN2CCC(N3CCCCC3)CC2)cc(Cc2cc(CN3CCC(N4CCCCC4)CC3)c(O)c3ncccc23)c2cccnc12`, the growth in the experiment on SK-MEL-2 melanoma was 41.4%; in the experiment with EKVX NSCLC, 26%; in the experiment on SN12C renal, 34.2%; in the experiment with UO-31 renal, 12.4%; with TK-10 renal, 33.5%; in the experiment with ACHN renal, 13.8%. Further, the growth is 77.7% in the experiment on A498 renal; 6.54% (active) in the experiment on CCRF-CEM leukemia; 6.56% (active) with MOLT-4 leukemia; 12.1% with SR leukemia; 25.4% with RPMI-8226 leukemia; 30.1% with OVCAR-8 ovarian. Moreover, the growth is 42.1% in the experiment with OVCAR-5 ovarian; 20.7% with OVCAR-4 ovarian; 20.5% with SK-OV-3 ovarian; 22.9% with IGROV1 ovarian; 11.1% with OVCAR-3 ovarian; 52.8% with HS 578T breast. Moreover, in the experiment on NCI/ADR-RES ovarian, the growth is 48.4%.

Take `Cc1ccc(C(=O)c2ccc(CC(=O)NN3C(=O)c4ccccc4C3=O)n2C)cc1`: the growth is 102% with SK-MEL-2 melanoma; 100% in the experiment on EKVX NSCLC; 92.8% in the experiment with SN12C renal; 75.7% in the experiment on UO-31 renal; 111% in the experiment with TK-10 renal; 96.3% with ACHN renal. The growth in the experiment on A498 renal was 104%; in the experiment with CCRF-CEM leukemia, 110%; in the experiment with MOLT-4 leukemia, 100%; in the experiment with SR leukemia, 110%; in the experiment on RPMI-8226 leukemia, 100%; in the experiment with OVCAR-8 ovarian it was 98.9%. The growth in the experiment with OVCAR-5 ovarian was 93.7%; in the experiment with OVCAR-4 ovarian, 101%; in the experiment with SK-OV-3 ovarian, 109%; in the experiment on IGROV1 ovarian, 98.6%; with OVCAR-3 ovarian, 107%; in the experiment with HS 578T breast, 104%. Besides, the growth in the experiment on NCI/ADR-RES ovarian was 99.1%.

Regarding `CC1=C(C(=O)Nc2nc(-c3ccc(Cl)cc3)cs2)[C@H](c2ccc(O)cc2)NC(=O)N1`, the growth was 106% in the experiment on SK-MEL-2 melanoma; 94.1% in the experiment on EKVX NSCLC; 107% in the experiment on SN12C renal; 78.3% in the experiment on UO-31 renal; 103% with TK-10 renal; 105% in the experiment with ACHN renal. For the same compound, the growth is 99.4% with A498 renal; 116% in the experiment on CCRF-CEM leukemia; 94.2% with MOLT-4 leukemia; 113% with SR leukemia; 109% in the experiment on RPMI-8226 leukemia; 105% in the experiment with OVCAR-8 ovarian. The growth with OVCAR-5 ovarian was 106%; with OVCAR-4 ovarian, 98.6%; with SK-OV-3 ovarian, 111%; with IGROV1 ovarian, 97.8%; in the experiment on OVCAR-3 ovarian it was 95.8%; in the experiment on HS 578T breast, 106%. Further, in the experiment on NCI/ADR-RES ovarian, the growth was 101%.

Turning to `O=C1c2ccccc2C(=O)c2c1cc1c(c2[N+](=O)[O-])OCO1`, the growth is -30.8% (active) with SK-MEL-2 melanoma; 22.9% in the experiment on EKVX NSCLC; 13.9% in the experiment on SN12C renal; -3.07% (active) in the experiment on UO-31 renal; -14.8% (active) with TK-10 renal; -18.6% (active) in the experiment with ACHN renal. The growth is -44.9% (active) in the experiment with A498 renal; 22.9% in the experiment with CCRF-CEM leukemia; 28.7% in the experiment with MOLT-4 leukemia; 14.6% in the experiment on SR leukemia; 7.28% (active) with RPMI-8226 leukemia; 14.4% with OVCAR-8 ovarian. Moreover, the growth with OVCAR-5 ovarian is 9.69% (active); in the experiment on OVCAR-4 ovarian, 19.2%; in the experiment with SK-OV-3 ovarian, -14.7% (active); in the experiment with IGROV1 ovarian, 5.43% (active); in the experiment with OVCAR-3 ovarian, -20.9% (active); in the experiment with HS 578T breast, 6.81% (active). Also, the growth in the experiment with NCI/ADR-RES ovarian was -11.7% (active).

`CN(CCC(=O)c1ccccc1)CCC(=O)c1ccccc1`: the growth in the experiment with SK-MEL-2 melanoma is 91%; in the experiment with EKVX NSCLC, 103%; in the experiment on SN12C renal it was 82.5%; in the experiment on UO-31 renal it was 77.1%; in the experiment on TK-10 renal, 88.8%; in the experiment with ACHN renal, 107%. Further, the growth in the experiment with CAKI-1 renal was 90.7%; in the experiment on CCRF-CEM leukemia it was 80.6%; with RPMI-8226 leukemia, 50.8%; in the experiment on OVCAR-8 ovarian it was 93.2%; in the experiment with OVCAR-5 ovarian it was 95.5%; in the experiment with OVCAR-4 ovarian, 103%. In addition, the growth is 99.8% in the experiment with SK-OV-3 ovarian; 95.3% in the experiment on IGROV1 ovarian; 113% in the experiment on OVCAR-3 ovarian; 100% in the experiment on HS 578T breast; 86.5% in the experiment with NCI/ADR-RES ovarian.

In the case of `O=C(NC(Cc1nnc2n(Cc3ccccc3)c(=O)c3c4c(sc3n12)CCCC4)c1ccccc1)c1ccccc1` (stereo not given), the growth was 108% in the experiment with SK-MEL-2 melanoma; 99.3% in the experiment with EKVX NSCLC; 119% in the experiment with SN12C renal; 65% in the experiment on UO-31 renal; 119% with TK-10 renal; 127% in the experiment on ACHN renal. Further, the growth is 109% in the experiment with A498 renal; 61.9% with CCRF-CEM leukemia; 61.2% with MOLT-4 leukemia; 104% in the experiment on SR leukemia; 123% with RPMI-8226 leukemia; 77.1% in the experiment on OVCAR-8 ovarian. Moreover, the growth was 86.7% with OVCAR-5 ovarian; 103% in the experiment with OVCAR-4 ovarian; 110% in the experiment with SK-OV-3 ovarian; 54.9% with IGROV1 ovarian; 107% in the experiment with OVCAR-3 ovarian; 101% with HS 578T breast. Moreover, in the experiment with NCI/ADR-RES ovarian, the growth is 87.9%.
